# Reference: PubChem BioAssay (Tox21)
# “And” between values parts separate entries of the source, which are not always exact repeats. Equal values may be shown once. Values without a mark were called inactive. Results filed as inconclusive are left out. A call without a number means that no potency is given here. The source made the active and inactive calls. Unless noted, calls come from the whole dose curve; as a rule, active = well fitted curve in the direction sought with a large enough effect in the repeat runs; inconclusive = weak or mixed curves; inactive = no such curve, though single readings can be large; an effect the other way counts as inactive or inconclusive.
# Assays:
# [1] = qHTS assay to identify small molecule antagonists of the estrogen related receptor (ERR) signaling pathway from Tox21 library - cell viability counter screen (AID 1224834); note: nearly all actives have a fitted effect of over 30% in size
# Method in brief: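 ERR reporter cells were plated 6 h before compound addition, then exposed to test compounds in DMSO for 17.5 h at 37 C. Viability was read as CellTiter-Fluor fluorescence after a 30-minute incubation at 37 C.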
# [2] = qHTS assay to identify small molecule agonists of the constitutive androstane receptor (CAR) signaling pathway - cell viability counter screen (AID 1224836); note: nearly all actives have a fitted effect of over 45% in size; note: potency is the fitted concentration of half-maximal effect
# Method in brief: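 Using CellTiter-Fluor, viability of HepG2 cells harbouring hCAR and CYP2B6-2.2kb was measured following 23 h incubation with a 15-concentration compound series plus PK11195 (0.75 uM final).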
# [3] = qHTS assay to identify small molecule antagonists of the constitutive androstane receptor (CAR) signaling pathway - cell viability counter screen (AID 1224837); note: nearly all actives have a fitted effect of over 45% in size
# Method in brief: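 HepG2 cells stably expressing hCAR and a CYP2B6-2.2kb reporter were plated and pre-incubated 4 hr at 37 C/5% CO2, then given compounds at 15 concentrations plus 50 nM CITCO (final). After 23 hr, viability was read by CellTiter-Fluor fluorescence.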
# [4] = biological target: Nuclear receptor subfamily 1 group I member 3 (Homo sapiens) (UniProt Q14994); assay: qHTS assay to identify small molecule antagonists of the constitutive androstane receptor (CAR) signaling pathway (AID 1224838); note: nearly all actives have a fitted effect of over 40% in size; note: potency is the fitted concentration of half-maximal effect
# Method in brief: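 HepG2 cells stably co-transfected with hCAR and a CYP2B6-2.2kb luciferase reporter were seeded 4 h before compound addition at 15 concentrations. Cells were stimulated with 50 nM CITCO (final) for 24 h at 37 C; luciferase luminescence was then read.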
# [5] = biological target: Nuclear receptor subfamily 1 group I member 3 (Homo sapiens) (UniProt Q14994); assay: qHTS assay to identify small molecule agonists of the constitutive androstane receptor (CAR) signaling pathway (AID 1224839); note: nearly all actives have a fitted effect of over 15% in size; note: potency is the fitted concentration of half-maximal effect;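 for activation: HepG2 cells stably carrying human CAR and a CYP2B6 luciferase reporter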
# Method in brief: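 Double-stable HepG2 cells (hCAR, CYP2B6-2.2kb) seeded 4 h before compound addition. Exposure 24 h with 0.75 uM PK11195 final. Luciferase detected by ONE-Glo.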
# [6] = qHTS assay to identify small molecule antagonists of the estrogen related receptor signaling pathway with the pleiotropic PPARgamma coactivator (PGC) from Tox21 10K library (AID 1224841; call rule not given here; note: actives are mostly falling curves and most rising ones were filed inactive; nearly all actives have a fitted effect of over 50% in size; note: potency is the fitted concentration of half-maximal effect)
# Method in brief: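 PGC/ERR reporter cells were seeded at 2,000 cells/well and held 6 hours at 37 C/5% CO2 before pin-tool addition of compounds in DMSO. After 18 hours at 37 C, One-Glo was added and luminescence read after 30 minutes at room temperature.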
# [7] = qHTS assay to identify small molecule agonists of the estrogen related receptor signaling pathway with the pleiotropic PPARgamma coactivator (PGC) from Tox21 10K library (AID 1224842); note: nearly all actives have a fitted effect of over 15% in size
# Method in brief: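 Luminescence from One-Glo (30 min, room temperature) measured after PGC/ERR cells had 18 h at 37 C with pinned compound (23 nL in DMSO). Cells had been seeded at 2,000 per well and pre-incubated 6 h.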
# [8] = qHTS assay to identify small molecule agonists of the hypoxia (HIF-1) signaling pathway - cell viability counter screen (AID 1224844; calls by dose curve; note: nearly all actives have a fitted effect of over 50% in size; note: potency is the fitted concentration of half-maximal effect)
# Method in brief: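 HRE-bla ME-180 cells in medium with 0.5% dialyzed FBS were preincubated 5 hrs at 37C, exposed to compounds for 17 hrs, then viability was read as CellTiter-Glo luminescence after 30 min at room temperature, in the reporter wells.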
# [9] = qHTS assay to identify small molecule agonists of H2AX (AID 1224845; active = well fitted activation curve with a large enough effect in the signal ratio in the repeat runs, not every such curve was filed as active; the % refers to the signal ratio; note: potency is the fitted concentration of half-maximal effect)
# Method in brief: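 Phospho-H2AX Ser139 measured by HTRF (ex 320 nm; em 665 and 620 nm) after 24 hr antibody incubation. Compounds, 15 concentrations, 0.76% DMSO, were applied to CHO-K1 cells for 3hr at 37C before lysis.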
# [10] = qHTS assay to identify small molecule agonists of H2AX - cell viability counter screen (AID 1224847; calls by dose curve; note: nearly all actives have a fitted effect of over 30% in size; note: potency is the fitted concentration of half-maximal effect)
# Method in brief: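 Quantitative HTS viability measurement: CHO-K1 wild-type cells in serum (10% FBS) medium, short 3 hr drug exposure at 37C with 0.76% DMSO, CellTiter-Glo luminescent detection.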
# [11] = qHTS assay to identify small molecule antagonists of the estrogen related receptor (ERR) signaling pathway from Tox21 library (AID 1224848); note: nearly all actives have a fitted effect of over 50% in size; note: potency is the fitted concentration of half-maximal effect
# Method in brief: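 Antagonist-mode screen of the Tox21 10K library in an NTP-provided ERR reporter cell line; 18 h compound exposure at 37 C, luminescence measured with ONE-Glo.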
# [12] = qHTS assay to identify small molecule agonists of the estrogen related receptor (ERR) signaling pathway from Tox21 library (AID 1224849; calls by dose curve; note: nearly all actives have a fitted effect of over 15% in size); conditions: ERR reporter cell line, ONE-Glo luciferase, 18 h; at 92.4 µM (top of the series) unless noted
# Method in brief: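 ERR reporter cell line (NTP) seeded, rested 6 h at 37 C/5% CO2, then pinned with Tox21 compounds in DMSO. After 18 h at 37 C, ONE-Glo luciferase luminescence was read following 30 min at room temperature.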
# [13] = qHTS RealTime-Glo MT Cell Viability Assay in HepG2 cells - 24 hour (AID 1224867); note: nearly all actives have a fitted effect of over 50% in size
# Method in brief: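 HepG2 cells (600/well) were dispensed with RealTime-Glo reagents, incubated 5 h at 37 °C, then treated with compounds in DMSO for up to 40 h. Nonlytic NanoLuc luminescence reflecting viable cells was read at each stated time point.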
# [14] = qHTS RealTime-Glo MT Cell Viability Assay in HEK293 cells - 32 hour (AID 1224868); note: nearly all actives have a fitted effect of over 50% in size; note: potency is the fitted concentration of half-maximal effect
# Method in brief: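 HEK293 cells seeded with NanoLuc/prosubstrate reagent, rested 5 h at 37 C, then dosed and kept at 37 C up to 40 h. Nonlytic real-time luminescence from viable cells read at 0, 8, 16, 24, 32 and 40 h.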
# [15] = A CellTox Green Cytotoxicity Assay to monitor cytotoxicity in HEK293 cells - 0 hour (AID 1224869); note: nearly all actives have a fitted effect of over 50% in size
# Method in brief: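 HEK293 cells premixed with CellTox Green dye were seeded at 600 cells/well and left 5 h at 37 C/5% CO2 before pin transfer of 23 nL compound in DMSO. Fluorescence from dye bound to dead-cell DNA was read during 40 h treatment.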
# [16] = qHTS RealTime-Glo MT Cell Viability Assay in HepG2 cells - 40 hour (AID 1224870); note: nearly all actives have a fitted effect of over 50% in size
# Method in brief: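 Real-time viability: cells seeded at 600 per well together with NanoLuc and cell-permeant prosubstrate, compounds added after 5 h incubation. Luminescence tracked at 0, 8, 16, 24, 32 and 40 h of exposure.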
# [17] = qHTS assay to identify small molecule agonists of the hypoxia (HIF-1) signaling pathway (AID 1224846; active = well fitted activation curve with a large enough effect in the signal ratio in the repeat runs, not every such curve was filed as active; the % refers to the signal ratio)
# Method in brief: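 HRE-bla ME-180 cells (beta-lactamase reporter under hypoxia response element) were plated at 2,000 cells/well in medium with 0.5% dialyzed FBS, rested 5 hrs, then given compounds in DMSO for 17 hrs at 37C, 5% CO2. Reporter induction was read with CCF4-AM FRET substrate.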
# [18] = biological target: Thyrotropin receptor (Homo sapiens) (UniProt P16473); assay: qHTS assay to identify small molecule agonists of the thyroid stimulating hormone receptor (TSHR) signaling pathway (AID 1224843; calls by dose curve; note: nearly all actives have a fitted effect of over 45% in size)
# Method in brief: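 Screening of the Tox21 10K collection used HEK293 cells engineered with TSHR at 800 cells per well. After a 30-min room-temperature compound exposure, HTRF cAMP reagents were added and fluorescence recorded 1 h later.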
# [19] = qHTS assay to identify small molecule antagonists of the estrogen related receptor signaling pathway with the pleiotropic PPARgamma coactivator (PGC) from Tox21 10K library - cell viability counter screen (AID 1224840; active = well fitted cell-killing curve with a large enough effect in the repeat runs, not every such curve was filed as active; note: nearly all actives have a fitted effect of over 40% in size)
# Method in brief: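 PGC/ERR cells were seeded at 2,000 cells/well and left 6 hours at 37 C/5% CO2 before pin-tool addition of compounds in DMSO. After 17.5 hours at 37 C, CellTiter-Fluor was added and fluorescence read 30 minutes later.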
# [20] = biological target: Luciferin 4-monooxygenase (Photinus pyralis) (UniProt P08659); assay: qHTS assay to identify small molecule inhibitors of firefly luciferase (AID 1224835); note: nearly all actives have a fitted effect of over 25% in size
# Method in brief: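 Inhibition of purified Photinus luciferase is measured by luminescence. Substrate levels (D-luciferin, ATP) sit at their KM values. Each compound is tested in a concentration series.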
# Sequence of Thyrotropin receptor (Homo sapiens) (P16473 whole entry, looked up): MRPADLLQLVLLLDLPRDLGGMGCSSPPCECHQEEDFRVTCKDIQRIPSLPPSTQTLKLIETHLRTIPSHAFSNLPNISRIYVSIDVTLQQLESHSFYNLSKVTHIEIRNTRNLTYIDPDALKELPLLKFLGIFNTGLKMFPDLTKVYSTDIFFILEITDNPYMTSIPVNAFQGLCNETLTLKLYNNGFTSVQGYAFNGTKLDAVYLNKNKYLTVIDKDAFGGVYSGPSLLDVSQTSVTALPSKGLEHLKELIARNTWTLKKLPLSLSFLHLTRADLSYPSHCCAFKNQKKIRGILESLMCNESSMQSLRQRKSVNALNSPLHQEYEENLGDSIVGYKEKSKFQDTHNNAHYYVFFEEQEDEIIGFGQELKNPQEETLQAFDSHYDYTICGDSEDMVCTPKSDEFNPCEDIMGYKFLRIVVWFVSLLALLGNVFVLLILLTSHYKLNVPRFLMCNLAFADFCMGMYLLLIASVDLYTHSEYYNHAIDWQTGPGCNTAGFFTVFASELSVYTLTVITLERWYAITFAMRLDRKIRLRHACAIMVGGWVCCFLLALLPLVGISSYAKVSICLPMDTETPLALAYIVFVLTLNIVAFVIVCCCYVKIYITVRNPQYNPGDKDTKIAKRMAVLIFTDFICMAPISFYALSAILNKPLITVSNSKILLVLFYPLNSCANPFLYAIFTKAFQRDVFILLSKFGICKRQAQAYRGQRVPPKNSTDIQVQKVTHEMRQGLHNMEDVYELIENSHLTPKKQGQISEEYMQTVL
# Sequence of Luciferin 4-monooxygenase (Photinus pyralis) (P08659 whole entry, looked up): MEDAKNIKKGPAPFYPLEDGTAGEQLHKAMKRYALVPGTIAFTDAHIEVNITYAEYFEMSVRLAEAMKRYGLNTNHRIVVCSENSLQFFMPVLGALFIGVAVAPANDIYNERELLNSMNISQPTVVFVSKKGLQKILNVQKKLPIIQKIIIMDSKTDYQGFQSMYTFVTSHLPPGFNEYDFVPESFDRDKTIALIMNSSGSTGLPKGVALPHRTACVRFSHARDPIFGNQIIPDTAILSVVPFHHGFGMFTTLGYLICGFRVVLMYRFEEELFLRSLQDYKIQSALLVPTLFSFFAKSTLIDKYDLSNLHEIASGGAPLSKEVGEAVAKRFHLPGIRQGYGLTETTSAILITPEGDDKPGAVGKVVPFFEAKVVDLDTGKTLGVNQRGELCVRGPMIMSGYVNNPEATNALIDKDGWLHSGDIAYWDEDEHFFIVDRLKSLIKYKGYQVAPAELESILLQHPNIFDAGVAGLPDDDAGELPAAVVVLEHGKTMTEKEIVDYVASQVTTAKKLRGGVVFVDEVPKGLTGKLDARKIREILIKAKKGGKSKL
# Sequence of Nuclear receptor subfamily 1 group I member 3 (Homo sapiens) (Q14994 whole entry, looked up): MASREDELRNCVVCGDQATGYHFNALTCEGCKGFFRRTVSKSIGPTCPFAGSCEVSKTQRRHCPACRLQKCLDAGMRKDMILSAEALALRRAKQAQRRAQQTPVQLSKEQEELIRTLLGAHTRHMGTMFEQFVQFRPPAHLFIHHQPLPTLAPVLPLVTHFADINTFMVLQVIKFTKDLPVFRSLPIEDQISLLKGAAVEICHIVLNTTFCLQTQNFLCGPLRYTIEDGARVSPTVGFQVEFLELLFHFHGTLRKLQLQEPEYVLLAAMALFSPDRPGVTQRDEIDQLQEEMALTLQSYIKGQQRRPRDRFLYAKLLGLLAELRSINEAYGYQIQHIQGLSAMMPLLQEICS
Structure (SMILES),Potency [1],Potency [2],Potency [3],Potency [4],Potency [5],Potency [6],Potency [7],Potency [8],Potency [9],Potency [10],Potency [11],"activity change, positive = activation [12]",Potency [13],Potency [14],Potency [15],Potency [16],outcome [17],Potency [18],Potency [19],Potency [20]
Sc1ccccc1Cl,inactive,inactive,inactive,inactive,inactive,inactive,inactive,inactive,inactive,inactive,inactive,1.99% [at 42.5 µM],inactive,inactive,inactive,inactive,,,,
COC(C)(C)CCC[C@H](C)C/C=C/C(C)=C/C(=O)OC(C)C,inactive,inactive,inactive,inactive,inactive,inactive,inactive,inactive,,inactive,,-23.3%,inactive,inactive,inactive,inactive,inactive,,,
C=CC(C)=O,inactive,inactive,inactive,,,inactive,inactive,inactive,inactive,inactive,inactive,-0.611%,inactive,inactive,inactive,inactive,,inactive,,
C=CCN1CC[C@]23c4c5ccc(O)c4O[C@H]2C(=O)CC[C@@]3(O)[C@H]1C5,inactive,inactive,inactive,,,inactive,,inactive,inactive,inactive,inactive,,inactive,inactive,inactive,inactive,,inactive,inactive,
O=C(N[C@H](c1ccccc1)[C@@H]1CN2CCC1CC2)c1c(Cl)ccc(C(F)(F)F)c1Cl,,98.4 µM (active),,13.9 µM (active),inactive,31.1 µM (active),inactive,inactive,,182 µM (active),39.2 µM (active),,,70.2 µM (active),,inactive,inactive,,,inactive
O=C(NCc1cccnc1)Nc1ccc([N+](=O)[O-])cc1,,inactive,inactive,inactive,,,,inactive,inactive,inactive,,,inactive,49 µM (active),inactive,inactive,inactive,inactive,,inactive
CCCCCCC#N,,inactive,inactive,,,,,inactive,inactive,inactive,,,inactive,inactive,inactive,inactive,inactive,inactive,,inactive
Clc1cc(Cl)c(Cl)c(Cl)c1,,inactive,inactive,inactive,inactive,,,inactive,inactive,,,,inactive,inactive,,inactive,inactive,,,inactive
NS(=O)(=O)C(F)(F)C(F)(F)C(F)(F)C(F)(F)C(F)(F)C(F)(F)C(F)(F)C(F)(F)F,,,inactive,inactive,inactive,inactive,,,inactive,,inactive,,inactive,inactive,inactive,inactive,inactive,,inactive,inactive
C[C@H]1CNCCc2ccc(Cl)cc21,,inactive,inactive,inactive,,inactive,inactive,inactive,inactive,inactive,inactive,,inactive,inactive,inactive,inactive,inactive,inactive,inactive,inactive
CCOP(=O)(OCC)Oc1ccc([N+](=O)[O-])cc1,,inactive,inactive,inactive,,19.6 µM (active) and 5.45 µM (active),,inactive,inactive,inactive,13.9 µM (active) and 12.2 µM (active),-65.4% and -61.8%,inactive,inactive,inactive,inactive,,inactive,inactive,inactive
CCO[C@H]1O[C@@H]2OC3(C)CC[C@H]4[C@H](C)CC[C@@H]([C@H]1C)[C@@]24OO3,,,inactive,inactive,4.22 µM (active),0.668 µM (active),inactive,inactive,,inactive,0.531 µM (active),-53.8% [at 42.5 µM],inactive,inactive,inactive,inactive,inactive,,inactive,inactive
CC1(C)CCC(Cc2ccc(Cl)cc2)C1(O)Cn1cncn1 (configuration not stated),,,inactive,inactive,inactive,38.6 µM (active),inactive,,inactive,101 µM (active),30.6 µM (active),,inactive,24.5 µM (active),inactive,inactive,inactive,,,inactive
N#CCC#N,,48.6 µM (active),,61.1 µM (active),,,,inactive,89.8 µM (active),inactive,,,inactive,inactive,inactive,inactive,inactive,,,inactive
NC(=O)C(Cl)(Cl)Cl,,inactive,inactive,inactive,inactive,,,inactive,inactive,inactive,,,inactive,inactive,inactive,inactive,,,,inactive
COP(=S)(Oc1cc(Cl)c(Br)cc1Cl)c1ccccc1 (configuration not stated),,inactive,inactive,inactive,,54.5 µM (active),,,inactive,,,,inactive,,,inactive,inactive,,inactive,inactive
O=S1OC[C@@H]2[C@H](CO1)[C@]1(Cl)C(Cl)=C(Cl)[C@@]2(Cl)C1(Cl)Cl (some centres not stated),,inactive,inactive,inactive,27.3 µM (active),,,43.6 µM (active),,,,,,,inactive,inactive,,,,inactive
CCOc1nc(F)cc2nc(S(=O)(=O)Nc3c(Cl)cccc3Cl)nn12,,inactive,inactive,inactive,inactive,,,inactive,inactive,,,,inactive,inactive,inactive,inactive,inactive,,,inactive
